Data from ChEMBL document CHEMBL4513216, “Probing the Open Global Health Chemical Diversity Library for Multistage-Active Starting Points for Next-Generation Antimalarials” (ACS Infect Dis, 2020).
Out of some 69,000 compounds screened, about 8,600 (12%) showed an effect of 50% or more. The sample holds strong results, similar compounds and a random draw of the others, so the mix is not that of the screen.

tested on: Plasmodium berghei; experiment: Screen against P. berghei liver stage (PbLuc), transformed with Luciferase, at 10uM; assay type: functional, HepG2; conditions: tested at 10 uM

Row | Compound | INHIBITION
1 | Cc1cc(C)n(CC2CN(Cc3cccnc3)CCO2)n1 (configuration not stated) | 18.7%
2 | CCn1cc(C(=O)Nc2cc(C)ccc2C)cn1 | 3.04%
3 | O=C(c1ccoc1)N1CCC2(CC1)COC(COc1ccccn1)C2 (configuration not stated) | 73.6%
4 | Cc1ccc(-c2noc(CCC(=O)NC(C)Cn3cccn3)n2)cc1 (configuration not stated) | 22.6%
5 | COc1cccc(CN2CCCCC2Cn2nc(C)nc2C)c1 (configuration not stated) | -59.4%
6 | CCOC(=O)N1CCN(c2nc(NCCCO)c3ccccc3n2)CC1 | 51.3%
7 | Cc1ccc(-c2cc(C(=O)O)sn2)cc1 | -21.9%
8 | O=C(COc1ccc2c(c1)OCO2)NCc1ccco1 | 31.135%
9 | CCCN1CCN(Cc2cc3cc(OCC)ccc3[nH]c2=O)CC1 | 6.67%
10 | CCN1CC(C(=O)NCc2cccnc2-n2cccn2)CC1=O (configuration not stated) | -10.1%
11 | COc1ccccc1OC1(C(=O)O)CCN(c2ncccc2F)CC1 | 30.8%
12 | CN1CCN(c2ccc3ccc(C(=O)N4CCCO4)cn23)CC1 | 51.2%
13 | COCCCSc1ccc(NCc2cscn2)cc1 | 26.9%
14 | CCC(O)CN1CCN(C(=O)c2sccc2C(C)C)CC1 (configuration not stated) | 23.4%
15 | NC(=O)Cn1cc(NC(=O)N2CCN(c3ccccc3)CC2)cn1 | -65.7%
16 | CCCc1nc(Cn2c(=O)n(C)c3ccccc32)no1 | 29.4%
17 | CCc1noc(C(C)Sc2nnc(C3CC3)n2CC(N)=O)n1 (configuration not stated) | 29%
18 | COc1ccc(S(=O)(=O)N2CCC(O)(CN(C)C)C2)cc1 (configuration not stated) | 38.2%
19 | N#Cc1cc2c(nc1SCc1cc(O)nc(O)n1)CCCCC2 | 66.4%
20 | Cc1ncc2c(c1-c1noc(-c3cscn3)n1)CCNC2 | 58.8%
21 | O=C(Nc1cnn(C2CCOCC2)c1)c1ccc2c(c1)OCO2 | -38.6%
22 | O=C1NCCCCC1NCc1csc(-c2ccccn2)n1 (configuration not stated) | 8.07%
23 | O=C(CCc1ccccn1)N1CCCC1 | -8.11%

Row | Compound | INHIBITION
24 | Cc1sc2nc(CCN)nc(N(C)CCCC3CCCO3)c2c1C (configuration not stated) | 43.2%
25 | Cc1cc(CN(C)CCC(O)c2ccccc2)no1 (configuration not stated) | 30.3%
26 | CO[C@H]1CCN(S(=O)(=O)c2cn(C)cn2)[C@H]1Cc1cnn(C)c1 | 10.8%
27 | O=S(=O)(NCCC(O)c1ccoc1)c1ccc(Cl)s1 (configuration not stated) | -5.22%
28 | c1cc(CN2CCCn3nnc(COCC4CC4)c3C2)ccn1 | 42.1%
29 | N#Cc1cccc(NC(=O)N(CC(F)F)C2CC2)c1 | 24.3%
30 | Cc1cc(C(=O)N2C[C@H](C(C)C)[C@@H](N(C)C)C2)cs1 | 47.2%
31 | CC(Cn1cccn1)NC(=O)NCc1cccnc1OC1CCCC1 (configuration not stated) | -21.7%
32 | c1ccc2c(OCCN3CCn4c(nnc4C4CC4)C3)cccc2c1 | 21.5%
33 | CN(C)C(=O)CN1CCc2ncnc(N(C)C)c2CC1 | 3.17%
34 | c1cnc(N2CC[C@@H](OCC3CC3)[C@@H]2Cc2cccnc2)nc1 | 64.3%
35 | CCCN1CCc2[nH]cnc2C12CCN(C(=O)CCn1cccn1)CC2 | 54.8%
36 | Cc1ccc(Oc2nccnc2C2CCN(C(=O)C(C)(C)N)CC2)cc1 | 33.7%
37 | CN(C)CCNC(=O)CCC1CCN(C(=O)c2ccc(Cl)cc2O)CC1 | 50.4%
38 | COCC(=O)N1CCOCC2(CCN(Cc3cccs3)C2)C1 (configuration not stated) | -13.2%
39 | CC(C)(C)c1ncc(C(=O)NCCSc2ccccn2)c(O)n1 | 69.1%
40 | O=C(O)c1nnn(-c2ccc(F)c(F)c2)c1-c1ccncc1 | -6.32%
41 | c1cnc(N2CCCC(c3cncc(-n4ccnc4)n3)C2)nc1 (configuration not stated) | 15.9%
42 | O=C(CCc1cc2n(n1)CCCNC2)N1CCC(N2CCOC2=O)CC1 | -39.2%
43 | COc1ccc(CNCc2ccnc(N3CCCCC3)c2)cc1OC | 37.2%
44 | CC(C)C(C)NC(=O)Nc1ccc(CS(C)(=O)=O)cc1 (configuration not stated) | 3.16%
45 | CN(C)S(=O)(=O)c1ccc2c(c1)N(Cc1nccn1C)CC2 | 37.1%
46 | Cc1ccc(S(=O)(=O)N(C)CC(C)O)c(F)c1 (configuration not stated) | 6.99%

Row | Compound | INHIBITION
47 | CCC(O)CN1CCN(C(=O)c2ccc3c(c2)COC3)CC1 (configuration not stated) | -9.37%
48 | CC(NC1CCN(CC(=O)N(C)C)CC1)c1cnn(C(C)C)c1 (configuration not stated) | 19.8%
49 | Cn1cncc1CN1CC[C@](C)(O)[C@@H](Oc2cccc(F)c2)C1 | 21.9%
50 | Cc1csc(C2CCCN(C(=O)c3c[nH]c(C)n3)C2)n1 (configuration not stated) | 24%
51 | NS(=O)(=O)CCN1CCN(c2ccccc2O)CC1 | -24.7%
52 | c1ccc(NCc2cn3c(n2)CN(Cc2ccoc2)CC3)nc1 | -13.7%
53 | O=C(NCCn1nc2ccccn2c1=O)c1scnc1Cl | 17.02%
54 | CC(C)c1nn(C)c(N(C)C)c1CNCc1cscn1 | -11%
55 | Cc1cc(-c2nn3c(C4CCC4)nnc3s2)on1 | 34.6%
56 | Cc1cc(CN2CCCC2Cn2cccn2)no1 (configuration not stated) | 9.2%
57 | CCOc1ncccc1CNC(=O)N1CCCC1c1ccsc1 (configuration not stated) | 40.9%
58 | O=C(CN1CCOC(Cn2cccn2)C1)NC(C1CC1)C1CC1 (configuration not stated) | 58.2%
59 | CC(=O)N1CCc2ncn(C)c2C1C(=O)N1CCCC1 (configuration not stated) | 45.8%
60 | Cc1cnccc1CN1CC[C@H](Oc2cccc(F)c2)[C@@](C)(O)C1 | 48.6%
61 | O=C(c1ccnnc1)N1CCN(Cc2ccncc2)c2ncccc2C1 | 23.3%
62 | Cc1ccc(CN2CCc3nc(C(C)C)nc(O)c3CC2)s1 | 2.55%
63 | Cc1ccc(C(=O)NCc2ccc(N(C)C)cc2)cn1 | 32%
64 | Cc1ccc(C(=O)NCC2CCN(Cc3ccccc3C#N)C2)cn1 (configuration not stated) | 58.6%
65 | COCCN1C[C@H]2CCN(c3ncccn3)CC[C@H]2S1(=O)=O | 82.9%
66 | O=C(c1ccc(O)cc1)N1C[C@@H]2OCCN(c3ncccn3)[C@@H]2C1 | -15.2%
67 | CCn1nc(CC(C)C)cc1C(=O)N1CC(c2ccncc2)C1 | 57.4%
